From PubChem BioAssay (Tox21)
Results filed as inconclusive are left out. The source made the active and inactive calls. Unless noted, calls come from the whole dose curve; as a rule, active = well fitted curve in the direction sought with a large enough effect in the repeat runs; inconclusive = weak or mixed curves; inactive = no such curve, though single readings can be large; an effect the other way counts as inactive or inconclusive.

Legend:
[1] = target: Progesterone receptor (Homo sapiens) (UniProt P06401); test: qHTS assay to identify small molecule agonists of the progesterone receptor (PR) signaling pathway (AID 1346784; calls by dose curve; note: nearly all actives have a fitted effect of over 30% in size)
How it was run: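 Using charcoal-stripped serum (2%) to limit endogenous steroids, PR-UAS-bla HEK 293T cells received compounds for 16 hr at 37C after 6 hr plating; beta-lactamase FRET fluorescence was recorded following 2 hr substrate loading at room temperature.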

[2] = target: Progesterone receptor (Homo sapiens) (UniProt P06401); test: qHTS assay to identify small molecule antagonists of the progesterone receptor (PR) signaling pathway (AID 1346795; active = well fitted inhibition curve with a large enough effect in the signal ratio in the repeat runs, not every such curve was filed as active; the % refers to the signal ratio)
How it was run: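 Inhibition of R5020-induced (1 nM final) beta-lactamase reporter signal in PR-UAS-bla HEK293T cells was scored by FRET fluorescence after overnight (16 hr) compound treatment.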

[3] = qHTS assay to identify small molecule antagonists of the progesterone receptor (PR) signaling pathway - cell viability counter screen (AID 1346798); note: series mostly up to about 92 µM; nearly all actives have a fitted effect of over 50% in size
How it was run: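 ATP content as viability readout: CellTiter-Glo luminescence, 30 min room temperature, in PR-UAS-bla HEK293T cells after 16 hr compound/R5020 treatment at 37C and 5% CO2.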

[4] = qHTS assay to identify small molecule agonists of the progesterone receptor (PR) signaling pathway - cell viability counter screen (AID 1346799; calls by dose curve; note: nearly all actives have a fitted effect of over 45% in size)
How it was run: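 Cytotoxicity in PR-bla HEK293T cells: 16 h compound, 37C; CellTiter-Glo added post-FRET read; luminescence after 30 min RT.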

[5] = qHTS assay to identify small molecule antagonists of the TGF-beta/Smad signaling pathway - cell viability counter screen (AID 1346824); note: nearly all actives have a fitted effect of over 50% in size
How it was run: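 Cytotoxicity counter-screen run in the same wells as the beta-lactamase Smad reporter read: CellTiter-Glo luminescence after 30 min at room temperature. HEK 293T SBE-bla cells had 5 hr compound exposure at 37 C with TGF-beta1 (0.25 ng/mL stock).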

[6] = qHTS assay to identify small molecule agonists of the TGF-beta/Smad signaling pathway - cell viability counter screen (AID 1346829); note: top concentration of the series differs between compounds; nearly all actives have a fitted effect of over 45% in size
How it was run: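 Here the cytotoxicity of library compounds is measured in SBE-bla HEK 293T cells treated for 5 hr, using CellTiter-Glo added to wells already read for the beta-lactamase reporter.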

[7] = qHTS assay to identify small molecule agonists of the TGF-beta/Smad signaling pathway (AID 1346859; active = well fitted activation curve with a large enough effect in the signal ratio in the repeat runs, not every such curve was filed as active; the % refers to the signal ratio; note: series mostly up to about 77 µM)
How it was run: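 Stable Smad binding element-beta-lactamase HEK 293T cells; 5 hr compound exposure at 37 C under 5% CO2; 2 hr room-temperature substrate step; fluorescence excited at 405 nm, collected at 460 nm and 530 nm.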

[8] = target: Thyrotropin-releasing hormone receptor (Homo sapiens) (UniProt P34981); test: qHTS assay to identify small molecule antagonists of the thyrotropin-releasing hormone receptor (TRHR) signaling pathway (AID 1346877; active = well fitted inhibition curve with a large enough effect in the repeat runs, not every such curve was filed as active; note: series mostly up to about 51 µM)
How it was run: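 Intracellular calcium fluorescence, read kinetically every second over 3 min, reports TRH-evoked signalling in HEK293 cells carrying TRHR. Test compounds were added 5 min ahead of a 1 nM TRH challenge.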

[9] = target: Thyrotropin-releasing hormone receptor (Homo sapiens) (UniProt P34981); test: qHTS assay to identify small molecule agonists of the thyrotropin-releasing hormone receptor (TRHR) signaling pathway (AID 1346891; calls by dose curve;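 note: HEK293 cells expressing TRHR with calcium dye readout; series mostly up to about 58 µM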)
How it was run: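 In 1536-format, 1500 TRHR-Hek293 cells per well grew 18 h, took up calcium dye for 2 h at 37 °C, received compound, and were read kinetically; 15-point titrations, triplicates.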

[10] = Human pregnane X receptor (PXR) small molecule agonists, qHTS cell viability counter screen (AID 1346977); note: nearly all actives have a fitted effect of over 50% in size
How it was run: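 Readout is CellTiter-Fluor fluorescence from PXR-Luc HepG2 cells. Plated cells rested 5hr, then were treated with compounds for 24hr at 37C and 5% CO2, with reagent present during the last hour.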

Measured: Potency

Thyrotropin-releasing hormone receptor (Homo sapiens), sequence (P34981 whole entry, looked up): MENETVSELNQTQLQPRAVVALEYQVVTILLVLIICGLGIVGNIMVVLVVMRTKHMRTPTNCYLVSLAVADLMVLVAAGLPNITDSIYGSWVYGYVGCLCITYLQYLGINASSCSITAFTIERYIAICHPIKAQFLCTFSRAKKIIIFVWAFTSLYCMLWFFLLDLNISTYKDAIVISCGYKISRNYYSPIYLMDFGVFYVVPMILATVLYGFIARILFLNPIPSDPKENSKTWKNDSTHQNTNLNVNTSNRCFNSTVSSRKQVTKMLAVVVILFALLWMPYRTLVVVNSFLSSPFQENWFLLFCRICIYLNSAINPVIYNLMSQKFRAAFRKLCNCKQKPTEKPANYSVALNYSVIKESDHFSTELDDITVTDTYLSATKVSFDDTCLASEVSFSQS
Progesterone receptor (Homo sapiens), sequence (P06401 whole entry, looked up): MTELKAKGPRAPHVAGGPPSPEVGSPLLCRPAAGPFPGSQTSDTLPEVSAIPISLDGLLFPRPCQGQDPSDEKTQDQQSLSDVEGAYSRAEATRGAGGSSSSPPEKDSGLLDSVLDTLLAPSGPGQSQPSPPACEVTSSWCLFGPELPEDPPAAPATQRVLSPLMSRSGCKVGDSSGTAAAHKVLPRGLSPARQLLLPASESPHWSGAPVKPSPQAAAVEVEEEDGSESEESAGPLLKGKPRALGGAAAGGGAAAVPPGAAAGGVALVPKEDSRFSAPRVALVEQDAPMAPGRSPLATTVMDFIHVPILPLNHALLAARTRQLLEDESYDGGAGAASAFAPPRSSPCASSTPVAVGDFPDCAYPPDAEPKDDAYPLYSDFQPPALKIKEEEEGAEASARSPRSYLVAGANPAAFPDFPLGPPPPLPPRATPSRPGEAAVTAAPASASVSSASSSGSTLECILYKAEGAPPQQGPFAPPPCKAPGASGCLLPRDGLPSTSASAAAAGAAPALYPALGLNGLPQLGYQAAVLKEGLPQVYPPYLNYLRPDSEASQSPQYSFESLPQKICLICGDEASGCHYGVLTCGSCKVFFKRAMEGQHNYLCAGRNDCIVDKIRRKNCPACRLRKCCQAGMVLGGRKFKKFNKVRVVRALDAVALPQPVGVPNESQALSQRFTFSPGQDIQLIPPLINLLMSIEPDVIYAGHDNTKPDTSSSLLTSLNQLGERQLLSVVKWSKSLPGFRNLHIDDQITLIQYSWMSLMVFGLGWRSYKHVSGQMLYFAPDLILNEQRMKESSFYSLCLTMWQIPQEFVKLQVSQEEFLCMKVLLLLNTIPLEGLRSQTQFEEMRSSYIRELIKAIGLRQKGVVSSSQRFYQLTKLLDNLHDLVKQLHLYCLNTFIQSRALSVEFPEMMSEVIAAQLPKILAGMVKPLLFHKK

CCSC(=O)N(CC)CC
inactive: all assays above

CC(=O)OCC(C)C
inactive: all assays above

N[C@@H](Cc1cc(I)c(O)c(I)c1)C(=O)O
inactive: all assays above

O=[N+]([O-])C1(Br)COCOC1
not listed: [10]
inactive: all other assays above

O=C(O)CCC(=O)OC[C@@H](NC(=O)C(Cl)Cl)[C@H](O)c1ccc([N+](=O)[O-])cc1
inactive: all assays above

COc1ccc(C(=O)NCc2ccc(OCCN(C)C)cc2)cc1OC
inactive: all assays above

CC(CN(CCN(CC(C)OCCO)CC(C)OCCO)CC(C)OCCO)OCCO (centres undefined)
inactive: all assays above

O=C(O)CO
inactive: all assays above

COc1cc(NS(=O)(=O)c2ccc(N)cc2)nc(C)n1
inactive: all assays above

O=NN(CCCl)C(=O)NCCCl
inactive: all assays above

CC(C)C(=O)OCCOc1ccccc1
inactive: all assays above

CC(C(=O)O)c1ccc(C(=O)c2cccs2)cc1 (centres undefined)
inactive: all assays above

COC(=O)c1sccc1S(N)(=O)=O
inactive: [1] | [2] | [3] | [4] | [5]

O=C(O)c1cccc(C[C@@H]2COc3ccc(OCc4nc5cc(F)ccc5s4)cc3[C@@H]2O)c1
inactive: all assays above

CC(CCc1ccc(O)cc1)NCCc1ccc(O)c(O)c1 (centres undefined)
inactive: all assays above

CCCCCC
inactive: all assays above

COC1CCC=CO1 (centres undefined)
not listed: [8] | [9]
inactive: all other assays above

O=c1[nH]c2cc(C(F)(F)F)c(N3CCOCC3)cc2n(CP(=O)(O)O)c1=O
not listed: [6]
inactive: all other assays above

CC1CCCC(=O)C1=O (centres undefined)
not listed: [8] | [9]
inactive: all other assays above

Cc1c[nH]c2ccccc12
not listed: [7]
inactive: all other assays above

CCOC(=O)C(C)O (centres undefined)
not listed: [8] | [9]
inactive: all other assays above

CCN(CC)C(=O)N1CCN(C)CC1
not listed: [7] | [8] | [9]
inactive: all other assays above

CCCCCCCCCCCCCCCCCC(=O)OCC(CC)CCCC (centres undefined)
not listed: [8] | [9]
inactive: all other assays above

CC[C@H]1OC(=O)[C@H](C)[C@@H](O[C@H]2C[C@@](C)(OC)[C@@H](O)[C@H](C)O2)[C@H](C)[C@@H](O[C@@H]2O[C@H](C)C[C@H](N(C)C)[C@H]2O)[C@](C)(O)C[C@@H](C)C(=O)[C@H](C)[C@@H](O)[C@]1(C)O
not listed: [8] | [9]
inactive: all other assays above
